Shown are actives, neighbours in structure and some others; about 4.6% of the full set was active somewhere.
TIM10 inh: growth inhibitors of isogenic TIM10 control yeast, primary screen, counter-screen for tim10-1 yeast inhibitor project, luminescence, uHTS. inhibition, % at 10 µM. actives 1.4% (n = 330,000). S. cerevisiae TIM10 strain growth, BacTiter-Glo luminescence, 24 h;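 active = inhibition of 40% or more at the single tested concentration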;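 also: wild-type TIM10 isogenic control strain grown at permissive 25 °C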
V-ATPase pH: regulators of yeast V-ATPase proton pumping, primary screen, pHLuorin cytosolic pH fluorescence; S. cerevisiae; response, % at 10 µM; actives 0.37% (n = 350,000); AID 504577, 2011; in the data active = response mostly above about 7.3%, no sharp cut-off; inactive = mostly below about 5.4%; also: actives read high
PfHsp90 yeast 2: growth inhibition of PfHsp90-expressing yeast, primary screen, antimalarial PfHsp90 inhibitor project, S. cerevisiae, BacTiter-Glo luminescence, single point, set 2. BacTiter-Glo ATP, 48 h; yeast lacking PDR1 and PDR3 efflux regulators. inhibition, % at 9.4 µM. actives 0.32% (n = 310,000). AID 504621, 2011;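 active = every replicate shows inhibition above about 80%, whatever the replicate mean, limit read from the data; inconclusive = mean inhibition reaches the set limit but some replicate falls short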;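 also: 0% = DMSO neutral controls and 100% = 20 µM radicicol positive controls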
tim23-1 inh: growth inhibitors of tim23-1 mutant yeast, primary screen, luminescence, uHTS. S. cerevisiae tim23-1 growth, BacTiter-Glo luminescence, 24 h. inhibition, % at 20 µM. actives 1.3% (n = 330,000). AID 463212, 2010;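 active = growth inhibition of the mutant yeast at or above 50%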;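 also: temperature-sensitive mutant grown at 25 °C; plate controls were DMSO-treated mutant yeast for no effect and medium wells lacking yeast for full effect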
tim10-1 inh: growth inhibitors of tim10-1 mutant yeast, primary screen, luminescence, uHTS; S. cerevisiae tim10-1 ts strain growth, BacTiter-Glo, 24 h; inhibition, % at 20 µM; actives 2.2% (n = 330,000); AID 463190, 2010;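 active = inhibition of at least 40%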;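 also: mutant grown at 25 °C; 0% = DMSO wells with yeast and 100% = wells holding no yeast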
SKKanGAS inh: S. pyogenes SKKanGAS growth inhibitors in kanamycin, primary screen, streptokinase expression inhibitor project, SKKanGAS strain, BacTiter-Glo luminescence. AID 1662, 2009. 6 h. actives 1.3% (n = 300,000). inhibition, % at 7.5 µM;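 active = mean replicate score, as percent of positive control median, at least 50; inconclusive = mean below 50 but one replicate at or above 50; inactive = mean and every replicate below 50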;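 also: strain carries kanamycin resistance gene driven by streptokinase promoter and grows in 40 µg/ml kanamycin; loss of luminescence reflects streptokinase promoter inhibition or plain growth inhibition; 0% = median of DMSO wells and 100% = positive control at its reference dose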
tim10-1 conf: growth inhibitors of tim10-1 mutant yeast, confirmation, single concentration, luminescence, S. cerevisiae; shares compounds with tim10-1 inh; S. cerevisiae tim10-1 ts strain growth, BacTiter-Glo, 24 h; inhibition, % at 20 µM; actives 56% (n = 7,400); AID 463213, 2010;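 active = inhibition of yeast growth at or above a set limit in either of two repeat tests at 20 µM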;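 also: tim10-1 mutant grown at permissive 25 °C to find synthetic lethal compounds; 0% = DMSO yeast wells and 100% = medium wells without yeast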
The depositor's hits bear a star; ? = inconclusive; . = no result shown.

SMILES | TIM10 inh | V-ATPase pH | PfHsp90 yeast 2 | tim23-1 inh | tim10-1 inh | SKKanGAS inh | tim10-1 conf
O=c1cc(-c2ccccc2)nc2cc(-c3ccc(Br)cc3)[nH]n12 | 0 | 3 | -8 | 6 | -11 | 11 | .
CCCC(=O)Nc1cc(C)c2c(=O)oc3ccccc3c2n1 | -4 | 1 | -24 | 26 | 21 | 6 | .
CC(Oc1ccc(Cl)cc1Cl)C(=O)Nc1ccc(S(=O)(=O)Nc2cnc3ccccc3n2)cc1 (stereo not drawn) | -5 | . | . | -6 | 42* | 80* | 15
CN1CCN(S(=O)(=O)c2ccc(Br)c3nsnc23)CC1 | -14 | -2 | . | -10 | 46* | -5 | -10
CCCNC(=O)c1sc2c(c1C(=O)Nc1ccccn1)CCCC2 | 15 | 5 | 4 | 38 | 47* | -9 | 27
CN(C)c1nc(OCCNC(=O)COc2ccc(Cl)cc2Cl)nc(N(C)C)n1 | 14 | 0 | . | 17 | 44* | -11 | 15
COc1ccc(NC(=S)NNC(=O)c2nnn(-c3ccccc3)c2C)cc1 | -12 | 3 | -82 | -15 | 0 | 5 | .
Cc1cccc(CNC(=O)c2ccccc2NC(=O)C2=CSCCO2)c1 | 0 | -1 | -25 | 15 | 21 | -10 | .
COc1cc2c(cc1OC)CN(CCC(=O)c1ccc(Br)cc1)CC2 | 4 | 1 | . | 21 | 50* | 4 | 33*
Cc1ccc(S(=O)(=O)NCCc2cn3nc(C)c(C)nc3n2)cc1C | -2 | 3 | -5 | -5 | 7 | -10 | .
COc1ccc(/C(N)=N/OC(=O)c2cccc([N+](=O)[O-])c2)cc1OC | 6 | -3 | . | 11 | 42* | 0 | 15
Cc1cccc(-c2nc3c(c(=O)c4ccccc4n3C)c(=O)n2-c2ccccc2)c1 | 20 | -2 | 7 | 9 | 19 | 34 | .
CC(Sc1nnc2n1CCCCC2)C(=O)Nc1ccc(S(N)(=O)=O)cc1 (stereo not drawn) | -2 | 2 | 1 | -6 | -13 | . | .
CCCn1c(C)nc2c(c1=O)c1nc3ccccc3nc1n2CCC1=CCCCC1 | 7 | 5 | . | 39 | 49* | 11 | -2
CCC(NC(=O)Nc1cc(C)on1)(C(F)(F)F)C(F)(F)F | 11 | -3 | 8 | 7 | 3 | 2 | .
CSc1ccc(CN2CCC(n3nccc3NC(=O)C3CCOC3)CC2)cc1 (stereo not drawn) | -6 | 3 | -22 | -7 | -20 | 15 | .
CCCCNc1cc(NC(C)=O)cc2cc(OC)c(OC)cc12 | 27 | -4 | 3 | 27 | 44* | -6 | 31
Cc1ccc(S(=O)(=O)N2CC(=O)N3CCN(CCN)C3C2)cc1 (stereo not drawn) | -2 | 0 | . | -1 | -12 | . | .
O=C1NCCc2c1[nH]c1c(Cl)ccc(Cl)c21 | 33 | -3 | -16 | 1 | 42* | -8 | 36*
CC1CCN(c2ccccc2NC(=S)NC(=O)C(C)(C)C)CC1 | 35 | 4 | 2 | 44 | 49* | 58* | 33*
CCCCn1c(N)c(N(CC(C)C)C(=O)c2ccc(S(=O)(=O)N3CCC(C)CC3)cc2)c(=O)[nH]c1=O | -1 | -1 | 13 | -3 | -6 | 1 | .
CC(=O)N1N=C(c2cccc([N+](=O)[O-])c2)OC1c1cccc(Br)c1 (stereo not drawn) | 22 | 0 | 4 | 47 | 45* | 8 | 29
COC(=O)N/N=C/c1cc(Br)ccc1O | 8 | 1 | -35 | 2 | 23 | -5 | .
COc1ccc(-c2nn(-c3ccccc3)cc2/C=C(\CC(=O)O)c2nc3ccccc3s2)cc1OC | 19 | -1 | -25 | 33 | 71* | 27 | 41*
CC(C)(C)c1ccc(C(=O)NNC(=O)c2cccc(Br)c2)cc1 | -16 | 1 | 6 | 3 | -10 | 0 | .
SMILES | TIM10 inh | V-ATPase pH | PfHsp90 yeast 2 | tim23-1 inh | tim10-1 inh | SKKanGAS inh | tim10-1 conf
COc1ccc(CN2C(=O)c3c(c(C)n(C)c3C)C2C(=O)NC2CCC(C)CC2)cc1 (stereo not drawn) | 28 | 6 | . | 33 | 42* | 1 | 28
O=C(Nc1ccc(S(=O)(=O)N2CCCCC2)cc1)c1ccc(F)cc1 | 35 | 6 | 7 | 32 | 49* | -3 | 48*
NNC(=O)c1cccc(COc2ccccc2Br)c1 | 39 | 7 | 5 | 43 | 41* | -4 | 16
Cc1c(Cl)cccc1NC(=O)c1nc(C)n(-c2cc(OC(C)C)c(Cl)cc2Cl)n1 | 30 | -2 | 2 | 26 | 43* | 23 | 26
COCCCn1c(SCC(=O)N2CCOCC2)nc2cc(Cl)ccc2c1=O | -8 | 3 | 8 | 7 | 17 | . | .
CCc1cc(=O)oc2cc(OC3CCCCC3=O)ccc12 (stereo not drawn) | 5 | -3 | -30 | 35 | 43* | -2 | 13
Cn1ccsc1=NC(=O)c1ccc(S(C)(=O)=O)c([N+](=O)[O-])c1 | 31 | 2 | 7 | 35 | 40* | 7 | 28*
Cc1nn(-c2ccccc2)c(Cl)c1C(=O)N1CCN(c2ncnc3c2cnn3-c2ccccc2)CC1 | 24 | 2 | -11 | 23 | 41* | 18 | 32*
Cc1nn(-c2ccc(Cl)cc2)c2[nH]c(CCl)cc(=O)c12 | 31 | 3 | -28 | 47 | 62* | 10 | 32*
COc1ccc(-c2sc3cc4c(cc3c2C#Cc2cncn2C)OCO4)cc1 | 13 | 2 | -30 | 5 | 7 | . | .
Nc1ccccc1-c1nnc(-c2ccc(-c3ccccc3)cc2)o1 | 31 | -10 | . | 22 | 47* | -20 | 18
O=C(c1ccc(Cn2c(=O)[nH]c3ccccc3c2=O)cc1)N1CCN(c2ccccn2)CC1 | 2 | -3 | 7 | -2 | -4 | -3 | .
Cc1ccn2c(NC3CCCC3)c(-c3cccs3)nc2c1 | 21 | -1 | -13 | 33 | 46* | -1 | 31*
COc1ccc(-c2nc3ccc(C)cn3c2NCc2ccccc2)cc1SC1CCCCC1 | 17 | -15 | -17 | 6 | 5 | 16 | .
N#Cc1nc(-c2ccco2)oc1N1CCc2ccccc2C1 | 15 | 1 | 25 | 32 | 44* | 0 | 27
CN(C)C(=O)C12CCC(C)(c3nc4ccccc4nc31)C2(C)C (stereo not drawn) | -4 | -1 | -12 | 20 | 42* | -9 | 10
Cc1nn(Cc2ccc(Cl)c(Cl)c2)c(C)c1NC(=O)c1sc2ccccc2c1Cl | 37 | -3 | -30 | 28 | 41* | 25 | 41*
CC(C)Nc1nc(-c2ccccc2)nc(-n2ccnc2)n1 | 29 | -8 | . | 34 | 41* | 13 | 14

Screening results from PubChem BioAssay.
